Assay outcomes from PubChem BioAssay.
An excerpt weighted towards active compounds, which were near 21% of everything screened.
MRP-1 activ – MRP-1 activation; H69AR cells + doxorubicin, viability rescue, CellTiter-Glo; 140,000 tested, 0.61% active; viability increase, % at 10 µM; AID 799;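 active = viability gain under doxorubicin at or above a set limit, the compound median plus 3 SD, cut at about 4.7% in these data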;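 also: MRP-1 overexpressing cells given doxorubicin 25 µM after compound pretreatment; 18-22 h compound pretreatment then 72 h with doxorubicin before readout; 0% = doxorubicin-only wells and 100% = vehicle-treated cells without doxorubicin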
CYP2C9 act – increases human cytochrome P450 2C9 activity; activation factor at 5 µM; P11712; recombinant CYP2C9, luciferin-H conversion, luminescence; active compounds read high; factor 1 = untreated enzyme, 0 = blocked; 96,000 tested, 1.4% active;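 active = activation factor of 2 or more for CYP2C9 at a 5 µM dose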;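 also: 0 = sulfaphenazole-blocked wells and 1 = vehicle-only wells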
CYP2C9 inhib – inhibitors of human CYP2C9 | P11712 | CYP2C9 Supersomes, luciferin-H conversion, luminescence | inhibition, % at 5 µM | 96,000 tested, 20% active;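 active = blocking of liver enzyme CYP2C9 beyond about 50% at 5 µM, limit read from the data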
CYP2C19 act – cytochrome P450 2C19 (human) activation; 96,000 tested, under 10 active; recombinant CYP2C19, luciferin-H EGE luminescence; active compounds read high; 0 = fully inhibited enzyme, 1 = untreated enzyme; AID 1025; activation factor at 5 µM; P33261;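 active = activation factor of at least 2 at 5 µM in the primary screen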;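 also: 0 = wells with 2.5 mM tranylcypromine and 1 = vehicle-only wells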
Target sequence (P33261 whole entry, looked up): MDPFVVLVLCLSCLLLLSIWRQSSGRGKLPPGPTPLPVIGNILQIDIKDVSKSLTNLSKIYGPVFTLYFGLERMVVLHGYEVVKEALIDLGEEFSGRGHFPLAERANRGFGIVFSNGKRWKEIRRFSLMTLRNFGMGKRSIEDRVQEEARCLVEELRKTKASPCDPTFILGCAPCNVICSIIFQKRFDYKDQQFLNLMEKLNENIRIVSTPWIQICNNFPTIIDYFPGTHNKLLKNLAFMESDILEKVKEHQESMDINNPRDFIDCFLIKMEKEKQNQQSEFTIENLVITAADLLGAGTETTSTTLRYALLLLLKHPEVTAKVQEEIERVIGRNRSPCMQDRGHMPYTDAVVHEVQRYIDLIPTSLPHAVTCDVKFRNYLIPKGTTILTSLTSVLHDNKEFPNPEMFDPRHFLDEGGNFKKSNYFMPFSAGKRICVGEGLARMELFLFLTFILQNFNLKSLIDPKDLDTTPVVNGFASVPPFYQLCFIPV
CYP2C19 inhib – blocks human cytochrome P450 2C19; AID 778; CYP2C19 Supersomes, luciferin-H EGE luminescence, 30 min; inhibition, % at 5 µM; P33261; 96,000 tested, 21% active;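 active = CYP2C19 inhibition above a set limit at 5 µM in the primary screen, cut at about 50% in these data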;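 also: plate controls were negative control wells for no effect and 2.5 mM tranylcypromine positive control for full effect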
MRP reversal – compounds reversing MRP-mediated drug resistance. H69AR cells + 2 uM doxorubicin, CellTiter-Glo, 72 h. differential viability (reversal), % at 10 µM. 85,000 tested, 0.04% active. AID 602;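 active = viability drop by adding the cancer drug above about 55%, with treated viability meeting a 40% cutoff, limit read from the data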;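 also: viability without doxorubicin minus viability with 2 µM doxorubicin for each compound; larger differential means the compound sensitizes cells more to doxorubicin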
* marks the source's active call; other numbers are inactive results; . = not tested or not shown.

SMILES | MRP-1 activ | CYP2C9 act | CYP2C9 inhib | CYP2C19 act | CYP2C19 inhib | MRP reversal
C=CCNC(=O)/C(C#N)=C\c1cc(Cl)c(O)c(OCC)c1 | -4 | . | . | . | . | .
COc1ccc(C2=NC(c3ccccc3)CO2)cc1 (stereo unspecified) | 1 | . | . | . | . | .
CCOC(=O)C1=C(C)NC2=C(C(=O)CC(c3ccc(OC)c(OC)c3)C2)C1c1ccc(C)o1 (stereo unspecified) | -1 | 0.4 | 59* | 0.8 | 19 | 11
Clc1ccc(-n2nnnc2-c2ccccc2)cc1 | -3 | 0.4 | 61* | 0 | 98* | -36
Cc1ccc(S(=O)(=O)N2CCCCC2C(=O)NCc2ccco2)cc1 (stereo unspecified) | -2 | 0.7 | 33 | 0.1 | 94* | -41
Cc1ccc(C)c(CS(=O)(=O)c2cn(CC(=O)N3CCCCC3)c3ccccc23)c1 | -3 | . | . | . | . | .
Cc1ccc(S(=O)(=O)CCC(=O)N2CCN(c3ccc(Cl)cc3)CC2)cc1 | -1 | . | . | . | . | 0
CN(CC(=O)Nc1ccncc1)S(=O)(=O)c1ccccc1 | 0 | 0.4 | 63* | 0 | 98* | 3
Fc1ccc(F)c(CN2CCN(c3ncccn3)CC2)c1 | 0 | 0.6 | 40 | 0.7 | 34 | -5
COc1cccc(C(=O)Nc2ccccc2C(=O)N2CCCC2)c1 | 0 | 1.1 | -8 | 0.5 | 54* | -2
COc1cccc(Oc2nnnn2-c2ccccc2)c1 | 0 | 0.8 | 25 | 0.4 | 60* | .
CCSc1nnc(NC(=O)C(C)(C)C)s1 | 1 | 0.6 | 36 | 0.5 | 52* | -1
CCOC(=O)c1c(Cl)c(C)nn1-c1nc(OC)cc(OC)n1 | -2 | . | . | . | . | .
O=S(=O)(c1ccc2nc(Cc3cccc(C(F)(F)F)c3)[nH]c2c1)N1CCOCC1 | -4 | 0.1 | 86* | 0.3 | 67* | -1
CC(C)Cc1nnc(NC(=O)CSc2ncn[nH]2)s1 | 5.3* | . | . | . | . | 13
COc1ccc(Cc2nc(-c3cccc(C)c3)no2)cc1 | 3 | 1 | -5 | 1 | -3 | -4
Cc1ccccc1N(CC(=O)NCCSC1CCCCC1)S(=O)(=O)c1ccccc1 | 0 | 0.4 | 58* | 0.8 | 17 | .
COc1ccc(Cl)cc1NC(=O)C1CSC(c2ccncc2)=N1 (stereo unspecified) | -4 | . | . | . | . | -10
O=C(NNC(=O)C1[C@H]2CCCC[C@@H]12)NC1CCCCC1 (stereo partly specified) | 3 | . | . | . | . | .
O=C(NCc1nnc(SCC(=O)N2CCCc3ccccc32)n1-c1ccccc1)c1cccc2ccccc12 | 1 | . | . | . | . | .
Fc1ccccc1Cn1nnc2c(NCc3ccccn3)ncnc21 | 1 | 2.8* | -179 | 0.7 | 31 | 15
COc1ccc(C(=O)Nc2ccc(/C(C)=N/NC(=O)c3ccccc3O)cc2)cc1OC | -3 | . | . | . | . | .
CC1(C)CC(=O)C2=C(C1)OC(c1ccc(O)cc1)C(C#N)=C2N (stereo unspecified) | 0 | . | . | . | . | .
COc1cc(C)ccc1OCCCOc1ccccc1Cl | 1 | 0.9 | 6 | 0.6 | 36 | .
CCCCC(=O)NS(=O)(=O)c1ccc(NS(C)(=O)=O)cc1 | 1 | . | . | . | . | .
SMILES | MRP-1 activ | CYP2C9 act | CYP2C9 inhib | CYP2C19 act | CYP2C19 inhib | MRP reversal
O=C(/C=C/c1ccc(OCc2ccccc2)c(OCc2ccccc2)c1)c1cccnc1 | -6 | . | . | . | . | .
Cc1nc(CCNC(=O)Cc2ccc(F)cc2)cs1 | 0 | 0.8 | 16 | 0.7 | 34 | -4
O=C(c1cc2c(s1)-c1ccccc1OC2)N1CCc2ccccc2C1 | -1 | . | . | . | . | .
Cn1cc(SCC(=O)N2CCN(c3ccccc3)CC2)c2ccccc21 | -1 | 1 | 4 | 0 | 99* | 10
CC(NC(=O)c1cc2ccccc2o1)c1cccs1 (stereo unspecified) | 0 | 0.3 | 69* | 0.2 | 82* | 12
CCOC(=O)/C=C1\SCC(=O)N1CCOc1cccc(Br)c1 | 3 | 0.2 | 80* | 0.2 | 82* | 8
O=C(Nc1ccc2c(c1)OCO2)C1CCCCN1S(=O)(=O)c1ccccc1 (stereo unspecified) | -2 | 0.4 | 64* | 0 | 98* | 2
COc1ccc(Cc2nnc(NC(=O)c3cccs3)s2)cc1 | 1 | 0.3 | 69* | 0.9 | 9 | 4
COc1ccc(-c2n[nH]c(C)c2-c2cnn(-c3ccccc3)c2)c(O)c1C | -4 | 0.5 | 52* | 0.6 | 39 | 7
CC(=O)N(CN1C(=O)CCC1=O)c1cccc(Cl)c1 | 3 | . | . | . | . | .
O=C(COc1ccc(Cl)cc1Cl)NCCCCc1ccccc1 | 0 | 0.8 | 19 | 0.5 | 46 | .
COc1ccc(C2CC(=O)c3cnc(NC(=O)c4ccccc4)nc3C2)cc1OC (stereo unspecified) | -3 | 0.3 | 70* | 0.9 | 10 | 6
CCc1ccccc1NC(=O)CN(C)C(=O)CSc1nn(-c2ccccc2)c(=S)s1 | 1 | . | . | . | . | .
CCCC(=O)Nc1sc(C)c(C)c1C(=O)Nc1cccc(C)c1 | 0 | 0.9 | 10 | 0.8 | 15 | .
COc1cccc(NS(=O)(=O)Cc2ccccc2)c1 | -1 | 0.9 | 8 | 0.5 | 49 | 0
CCOC(=O)N1CCN(c2ccccc2O)CC1 | 1 | 0.7 | 27 | 0.6 | 36 | .
CCOc1ccc(Nc2oc(-c3ccc(Cl)cc3)nc2C#N)cc1 | -4 | 0.6 | 38 | 0.7 | 34 | -22
O=C(NC1CCCC1)C(Cc1ccccc1)n1cccc1 (stereo unspecified) | -1 | 0.6 | 35 | 0.8 | 24 | 16
N/C(=N\OS(=O)(=O)c1ccc(Cl)cc1)c1cccnc1 | -1 | . | . | . | . | .
CCC(=O)c1ccc(OCC(O)CN(CCc2ccccc2)Cc2ccccc2)cc1 (stereo unspecified) | -6 | 0.3 | 70* | 0.5 | 53* | .
CCOC(=O)C1=C(N)OC(C)=C(C#N)C1c1ccco1 (stereo unspecified) | -2 | . | . | . | . | .
Cc1ccc2nc(NC(=O)Cn3cc4c(n3)CCCCC4)sc2c1 | 0 | 0.3 | 66* | 0.7 | 29 | .
COc1ccc(C(C(=O)NC2CCCC2)N(Cc2ccc(C)cc2)C(=O)c2ccn[nH]2)cc1OC (stereo unspecified) | -3 | 0.8 | 20 | 0.9 | 13 | .
N#CC1=C(SCC(=O)c2ccc(Cl)cc2)NC2=C(C(=O)CCC2)C1c1ccco1 (stereo unspecified) | -4 | 0 | 97* | 0 | 99* | -47
CCN(CC)c1ccc(NC(=O)c2cc(OC)cc(OC)c2)c(C)c1 | -2 | 1.9 | -87 | 0.8 | 24 | -23
O=C(CSc1nnc2sc3ccccc3n12)N1CCN(c2ccccc2)CC1 | 0 | 2.8* | -178 | 0.9 | 9 | 18
CCCCC(=O)NCCc1cc2c(OC)ccc(OC)c2[nH]c1=O | 0 | 2.3* | -132 | 1 | 3 | -11
COC(=O)c1ccccc1NC(=O)c1ccc(COc2cccc3ccccc23)o1 | 0 | 0.4 | 58* | 0.7 | 33 | 17
O=S(=O)(Nc1ccc(N2CCCCC2)cc1)c1cccs1 | -3 | 0 | 100* | 0 | 98* | -4
